Data taken from PubChem BioAssay (Tox21).
Records with an inconclusive call do not appear. Unmarked numbers belong to inactive results. Calls come from the whole dose curve; as a rule, active = well fitted cell-killing curve with a large enough effect in the repeat runs; inconclusive = weak or mixed curves; inactive = no such curve, though single readings can be large or run the other way.

test: qHTS assay to identify small molecule antagonists of the peroxisome proliferator-activated receptor delta (PPARd) signaling pathway - cell viability counter screen (AID 743213); conditions: PPARd-bla HEK293H viability, CellTiter-Glo luminescence, 17 h; series mostly up to 62 µM; viability change, negative = cytotoxic: at the top concentration; note: nearly all actives have a fitted effect of over 50% in size
From the text: U.S. Tox21 Program National Center for Advancing Translational Sciences [NCATS] NIH Chemical Genomics Center [NCGC] U.S. Environmental Protection Agency [EPA] National Institutes of Environmental Health Sciences [NIEHS] National Toxicology Program [NTP] U.S. Food and Drug Administration [FDA] Tox21 Assay Overview: The peroxisome proliferator-activated receptors (PPARs) are lipid-activated transcription factors of the nuclear receptor superfamily with three distinct subtypes namely PPAR alpha, PPAR delta (PPARd) and PPAR gamma. All these subtypes heterodimerizes with Retinoid X receptor (RXR) and have different physiological functions. […] To identify the compounds that inhibit PPAR-delta signaling, GeneBLAzer PPAR delta UAS-bla HEK293H cell line (Invitrogen, Carlsbad, CA, USA) containing a beta-lactamase reporter gene under the control of an Upstream Activator Sequence (UAS) was used to screen the Tox21 compound library. The cytotoxicity of the Tox21 compound library against the PPARd-bla cell line was tested in parallel by measuring the cell viability using CellTiter-Glo assay (Promega, Madison, WI) in the same wells.
Tox21 Assay Protocol Summary: PPARd-bla cells were dispensed at 3000 cells/5uL/well in 1536-well black wall/clear bottom plates using a Multidrop Combi (Thermo Fisher Scientific, Waltham, MA) dispenser. After the assay plates were incubated at 37 C and 5% CO2 for 5 h, 23 nL of compounds dissolved in DMSO, positive controls or DMSO only was transferred to the assay plate by a Pintool station (Kalypsys, San Diego, CA), followed by addition of 1ul L165041 (300 nM, final concentration in the wells). The assay plates were incubated at 37 C for 17 h, and then 1 uL of LiveBLAzerTM B/G FRET substrate was added using a Bioraptr Flying Reagent Dispenser (FRD) workstation (Beckman Coulter, Indianapolis, IN, USA). The assay plates were incubated at room temperature for 2 h and fluorescence intensity was measured by an Envision plate reader (PerkinElmer, Shelton, CT). For cell viability readout that measures cytotoxicity, 3 ul/well of CellTiter-Glo reagent was added into the assay plates using a Bioraptr FRD. After 30 min incubation at room temperature, the luminescence intensity in the plates was measured using a ViewLux plate reader (PerkinElmer).
% is set by controls: 0 for no effect and ±100 for the full control effect.

SMILES	viability change, negative = cytotoxic
CC(=O)OCCc1ccccc1	13.3%
CC(C)c1cccc(C(C)C)c1NC(=O)NS(=O)(=O)c1cc(C(C)(C)O)co1	-5.72%
CCCCOC(=O)/C=C\C(=O)OCCCC	-26.7% [at 80.4 µM]
Oc1ccc(Cc2ccccc2)cc1	-23.1%
CC(C)(C)c1cc(O)c(C(C)(C)C)cc1O	-20.2%
CCN1CCC[C@H]1CNC(=O)c1c(OC)ccc(Br)c1OC	6.48%
Cc1cccc(Oc2ccccc2)c1	11.8%
O=C(NS(=O)(=O)/C=C/c1cccs1)c1ccc(F)cc1Br	-21.6%
CN1CCN(C2=Nc3ccccc3Sc3ccc(Cl)cc32)CC1	-1.32%
NCc1ccccc1	10.6%
Cc1ccc2c(ccc3ccccc32)c1	6.19% [at 80.4 µM]
CC(C)(C)c1ccc(OCC2CO2)cc1 (stereo not given)	-21% [at 80.4 µM]
CNS(=O)(=O)Cc1ccc2[nH]cc(CCN(C)C)c2c1	-15.7%
c1ccc(-c2nc[nH]c2-c2ccccc2)cc1	2.4%
CC(=O)/C(C)=C/C1C(C)=CCCC1(C)C (stereo not given)	0.484%
Cc1cc(CC(=O)O)c(C)n1-c1ccc(Cl)cc1	-20.5%
N#CCc1cccc(C(F)(F)F)c1	-7.31%
CCN(CC)CCOC(=O)C1(c2ccccc2)CCCC1	-1.55%
CCOC(=O)CC(C)C	-0.0144%
CCCCCCCCCCCCCCCC(=O)OC/C=C(C)/C=C/C=C(C)/C=C/C1=C(C)CCCC1(C)C	-0.371%

SMILES	viability change, negative = cytotoxic
COc1ccc2[nH]c(S(=O)Cc3ncc(C)c(OC)c3C)nc2n1 (stereo not given)	16.6%
CCCCOCCOCCOCCOCCO	-10.6%
Cc1ccccc1N=Nc1ccc(N=Nc2c(O)ccc3ccccc23)c(C)c1	-12.6%
CCCCC(CC)COCCCN (stereo not given)	-2.31%
C=C(C)C(=O)OCCN(C)C	-13% [at 80.4 µM]
CC1(C)[C@H]2CC[C@]1(C)[C@H](O)C2	0.952%
CCCCCCCCCCCCCCC1CO1 (stereo not given)	-16.4%
CC(=O)c1c(C)c([N+](=O)[O-])c(C(C)(C)C)c([N+](=O)[O-])c1C	-9.15%
Cc1occc1S	24.7%
CC(C)CCCC(C)CCO (stereo not given)	-35.5%
CCCCCCCCCC=O	-10.1%
COc1ccc(OC)c(OC)c1	-0.12%
CCCCOC(O)CC (stereo not given)	-1.47%
Cc1ccc(C(C)c2ccc(C)c(C)c2)cc1C	8.59%
CC(C)c1ccc2c(C(C)C)cc(C(C)C)c(S(=O)(=O)O)c2c1	0.207% [at 80.4 µM]
CC(O)C1CCCCC1 (stereo not given)	2.16%
O=C(/C=C/c1ccc(O)c(O)c1)O[C@@H]1C[C@](O)(C(=O)O)C[C@@H](O)[C@H]1O	8.42% [at 80.4 µM]
O=C1Nc2cc(Cl)ccc2Oc2ccccc21	5.04%
FC(F)(F)C(F)(F)C(F)(F)C(F)(F)C(F)(F)C(F)(F)CCI	10.8%
O=C(CC(=O)c1ccccc1)c1ccccc1	7.77% [at 80.4 µM]
